# Arbovirus inh – antivirals against arbovirus infection, primary screen, cell-based, full library, 10K replicate subset; arbovirus infection cell-based antiviral screen; inhibition, % at 10 µM; 200,000 tested, 0.37% active; in the data active = inhibition above about 30%
# CHOP inhibitor – inhibitors of CHOP promoter induction, primary screen, cell-based, unfolded protein response, luciferase reporter; CHO-K1 CHOP-promoter luciferase, tunicamycin-induced, 15-18 h; inhibition, % at 10 µM; 220,000 tested, 3.8% active; AID 2732, 2010;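 active = compounds that reduced the stress-induced luciferase reporter signal by more than about 70% of percent inhibition, limit read from the data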;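 note: 0% = tunicamycin plus vehicle and 100% = wells without tunicamycin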
# L major viab – Leishmania major promastigote growth inhibition, primary screen; Leishmania major promastigotes, resazurin fluorescence viability; inhibition, % at 10 µM; 200,000 tested, 9% active; AID 1063, 2008; in the data active = inhibition above about 50%;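 note: promastigotes grown with compound for 44 hours at 28 °C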
# WT yeast gro inh – growth inhibition of WT strain, primary screen, mitochondrial fusion inhibitor project, WT and mutant strains, chemical genetic; mitochondrial fusion phenotypic screen; 190,000 tested, 2.1% active; inhibition, % at 10 µM; in the data active = inhibition above about 58%; tested in S. cerevisiae
# * hit, by the source's call; . = no result shown. Hits are enriched below; roughly 12% of the tested compounds scored in any of these assays.
SMILES,Arbovirus inh,CHOP inhibitor,L major viab,WT yeast gro inh
CCOC(=O)C1=C(CC)Nc2ccccc2N/C1=N\S(=O)(=O)c1ccc2ccccc2c1,-3,-32,6,72*
Cc1cnc(C(=O)OCC(=O)NC(=O)NC(C)C)cn1,1,77*,-3,-11
O=C(c1ccc(F)cc1)c1c[nH]c(C(=O)NCCCN2CCOCC2)c1,-3,27,5,4
COCCNCC#CCOc1ccc(OC)cc1,4,-2,-3,-5
CC(C)(C)c1ccc(C(=O)OCC(=O)Nc2sc3c(c2C#N)CCC3)cc1,-10,90*,-4,-4
COc1ccc(-c2nc3c(c(=O)[nH]c(=O)n3Cc3ccccc3)n2C)cc1,-4,20,-1,-20
O=C(Nn1c(SCc2cccc([N+](=O)[O-])c2)nc2ccccc2c1=O)c1ccccc1,39*,-35,9,4
COCCn1c(C2CCCCC2)nc2sc3ccccc3c(=O)c2c1=O,-5,92*,21,20
Cc1nc(SCC(=O)NC(C)(C#N)C2CC2)c2c(-c3cccs3)csc2n1 (configuration not stated),3,10,2,16
COc1ccc(CN(C)CC(=O)Nc2cc3oc4ccccc4c3cc2OC)c(OC)c1,-8,30,97*,40
CCN1CCN(c2cc(C)c3cc(NC(=O)c4ccccc4F)ccc3n2)CC1,-34,-32,51*,-7
CC1CCN(C(=O)c2ccc(S(=O)(=O)Cc3ccccc3F)c([N+](=O)[O-])c2)CC1,-2,13,93*,-59
O=C(NCCCN1CCOCC1)c1ccc(Br)s1,1,11,4,-6
COc1ccc(N/N=C(/N=Nc2nc(C)cc(=O)[nH]2)c2ccccc2)cc1,-40,26,100*,47
CCC(C)NC(=O)CSc1nc2c(sc3ccccc32)c(=O)n1CCCN1CCOCC1 (configuration not stated),-6,15,20,7
O=C(c1ccccc1)c1ccc(N2CCOCC2)c(F)c1,-9,35,53*,14
CCC(c1nnnn1C(C)(C)C)N(Cc1cccs1)Cc1cc2cc(C)c(C)cc2n2nnnc12 (configuration not stated),.,.,78*,.
O=C(Nc1ccc(N2CCCCC2)c(Cl)c1)c1ccc2c(c1)OCCO2,-25,9,15,69*
Cc1ccc(S(=O)(=O)c2c(COC(=O)c3ccc(Cl)cc3)c(-c3ccccc3)nn2C)cc1,-27,3,25,-4
CCc1ccc(C(=O)COC(=O)C(CCSC)NC(=O)c2ccccc2)cc1 (configuration not stated),4,34,38,13
O=C(Nc1nc2ccccc2n1Cc1ccccc1)c1ccc(COc2ccccc2[N+](=O)[O-])o1,-33,45,-3,-9
COC(=O)c1ccccc1OCCCCN1CC(C)OC(C)C1 (configuration not stated),-3,15,88*,18
CCCCN(CCCC)CC(O)CN(c1cc([N+](=O)[O-])ccc1OC)S(=O)(=O)c1ccccc1 (configuration not stated),8,23,71*,-4
CCOC(=O)Cn1nnnc1C(C(C)C)N(Cc1cccs1)Cc1cc2cc(C)ccc2[nH]c1=O (configuration not stated),-18,43,26,19
CC(C)NC(=O)/C(C#N)=C/c1ccc(N(C)C)o1,.,1,.,.
SMILES,Arbovirus inh,CHOP inhibitor,L major viab,WT yeast gro inh
Clc1cccc(-c2ccc(CNCCCN3CCOCC3)o2)c1,-24,19,77*,19
COc1cc(CC(=O)O)c(C(C)=O)cc1OC,4,10,-6,4
CC1CCCCC1NC(=O)c1cc2ccccc2o1 (configuration not stated),-3,-26,7,-6
Cn1cccc1C(=O)NC(=O)COC(=O)CC12CC3CC(CC(Br)(C3)C1)C2,4,29,-6,14
CCC(C)N(C)C1CCN(C(=S)Nc2cccc(SC)c2)CC1 (configuration not stated),-3,-3,76*,-1
CS(=O)(=O)N(CC(=O)N1CCN(c2ccccc2)CC1)c1ccc(Cl)c(C(F)(F)F)c1,11,76*,89*,-3
CC(Cc1cccs1)NC(=O)Nc1ccc(F)cc1 (configuration not stated),12,8,-2,-4
CC(C)(C)c1ccc(OCC(=O)NCc2ccco2)c(Br)c1,1,81*,48,1
CC1=CC(C)(C)N(S(=O)(=O)c2ccc(F)cc2)c2ccccc21,-5,64,48,37
Cc1ccc(C(=O)N/N=C/c2nc3ccccc3n2C)cc1,-24,-9,6,7
Cc1ccc(S(=O)(=O)c2nc(-c3ccc(F)cc3)oc2SCC(=O)NCC2CCCO2)cc1 (configuration not stated),12,36,10,-22
COc1ccccc1NS(=O)(=O)c1cccc(C(=O)N/N=C/c2cn(-c3ccccc3)nc2-c2ccccc2)c1,-7,5,53*,2
COc1ccc(CCc2nc(C)ccc2O)cc1,7,9,3,17
O=C(Nc1cccc(-c2cnc3ccccc3n2)c1)c1cccc(NC(=O)c2ccco2)c1,-5,29,69*,21
O=C(Nc1ccc2c(c1)OCO2)C1COc2ccccc2O1 (configuration not stated),-6,-4,-6,2
c1nc(N2CCOCC2)c2c3c(sc2n1)CCCC3,12,38,-2,1
COCCCn1c(SCC(=O)NC(C)(C)C)nnc1-c1ccccc1,4,-6,-3,66*
Cc1cccc(OCC(=O)Nc2ccccc2N2CCCCC2)c1,-25,34,2,29
CNC(=S)N1CCN(c2ccc([N+](=O)[O-])cc2)CC1,-7,3,-4,67*
CC(C)c1ccc(NC(=S)NCc2ccc3c(c2)OCO3)cc1,-7,14,-4,67*
COc1ccc(CCN(Cc2nc3ccccc3c(=O)[nH]2)C(=O)C2CC2)cc1,-1,46,-5,-5
COc1cc(NC(=S)NC2CC2)c(OC)cc1Cl,5,25,41,7
CCN1/C(=C\c2ccc3cc(C)ccc3[n+]2CC)Sc2cc(C)c(C)cc21,-35,55,100*,88*
CN1CCN(S(=O)(=O)c2ccc(-c3ccc(S(=O)(=O)N4CCN(C)CC4)cc3)cc2)CC1,1,.,.,12
CCN(CC)c1ncc(C#N)c(N)n1,.,13,.,.
SMILES,Arbovirus inh,CHOP inhibitor,L major viab,WT yeast gro inh
O=C(CCC1CCCN(Cc2ccc3c(c2)OCCO3)C1)NCc1ccccc1F (configuration not stated),.,11,.,.
COc1ccccc1N1CCN(C(=O)CCN2C(=O)c3cccc4cccc(c34)C2=O)CC1,-7,40,-4,-5
O=C(c1cccs1)N1N=C(c2ccc(O)cc2)CC1c1ccccc1 (configuration not stated),-4,33,64*,14
Cc1cccc(N2CCN(C(c3ccccc3)c3nnnn3C(C)(C)C)CC2)c1C (configuration not stated),-4,70,45,75*
CC(=O)N(c1cccc(Br)c1)C1C=CS(=O)(=O)C1 (configuration not stated),8,-2,-1,8
CCOC(=O)c1c(CSc2ccc(C)cc2)oc2ccc(O)cc12,-2,107*,45,7
COc1cccc2c(Cl)c(CC=C(Cl)Cl)c(C)nc12,-6,87*,20,77
CCOc1ccc(-n2c(SCc3ccc([N+](=O)[O-])cc3)nnc2-c2ccccc2)cc1,2,37,92*,-3
CC(=O)Oc1ccc2ccccc2c1C(NC(=O)Cc1ccccc1)c1ccccc1 (configuration not stated),-28,28,28,-12
